# Many of the other results were omitted from the sample, so the strongest signals are more common in it than they were.
# What was measured:
# Assay in all cases: glycan array binding signal (z-score within array); higher = stronger binding
# Settings in all cases: glycan notation: IUPAC condensed, linker removed
# Gal3S6S(b1-4)GlcNAc = molecular target: Gal3S6S(b1-4)GlcNAc
# Outline: (§1)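 Arrays were curated from the Consortium for Functional Glycomics database, 3228 in total, and kept only where the protein sequence was available. Binding is expressed as a within-array Z-score. This score was averaged across arrays of the same protein sequence at different concentrations or buffers and across linkers, and negative values can be read as non-binding.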
# Gal4S6S(b1-4)GlcNAc = molecular target: Gal4S6S(b1-4)GlcNAc
# Outline: as §1
# GalNAc(b1-4)GlcNAc6S = molecular target: GalNAc(b1-4)GlcNAc6S
# Outline: as §1
# GalNAc3S(b1-4)GlcNAc = molecular target: GalNAc3S(b1-4)GlcNAc
# Outline: as §1
# Glc(b1-4)Glc = molecular target: Glc(b1-4)Glc
# Outline: as §1
# GlcA(b1-6)Gal = molecular target: GlcA(b1-6)Gal
# Outline: as §1
# [1] = molecular target: GlcNAc(a1-4)Gal(b1-4)GlcNAc(b1-3)Gal(b1-4)GlcNAc
# Outline: as §1
# [2] = molecular target: GlcNAc(b1-2)Gal(b1-3)GalNAc
# Outline: as §1
# [3] = molecular target: GlcNAc(b1-2)[GlcNAc(b1-4)]Man(a1-3)[GlcNAc(b1-4)][GlcNAc(b1-2)[GlcNAc(b1-6)]Man(a1-6)]Man(b1-4)GlcNAc(b1-4)[Fuc(a1-6)]GlcNAc
# Outline: as §1
# [4] = molecular target: GlcNAc(b1-3)Gal(b1-4)GlcNAc(b1-3)Gal(b1-4)GlcNAc(b1-3)Gal(b1-4)GlcNAc(b1-3)Gal(b1-4)GlcNAc(b1-2)[GlcNAc(b1-3)Gal(b1-4)GlcNAc(b1-3)Gal(b1-4)GlcNAc(b1-3)Gal(b1-4)GlcNAc(b1-3)Gal(b1-4)GlcNAc(b1-6)]Man(a1-6)[GlcNAc(b1-3)Gal(b1-4)GlcNAc(b1-3)Gal(b1-4)GlcNAc(b1-3)Gal(b1-4)GlcNAc(b1-3)Gal(b1-4)GlcNAc(b1-2)Man(a1-3)]Man(b1-4)GlcNAc(b1-4)[Fuc(a1-6)]GlcNAc
# Outline: as §1
# [5] = molecular target: GlcNAc(b1-3)Gal(b1-4)GlcNAc(b1-3)GalNAc
# Outline: as §1
# [6] = molecular target: GlcNAc(b1-3)Gal(b1-4)GlcNAc(b1-6)[Gal(b1-3)]GalNAc
# Outline: as §1
# [7] = molecular target: GlcNAc6S(b1-3)Gal(b1-4)GlcNAc
# Outline: as §1
# [8] = molecular target: Man(a1-2)Man(a1-2)Man(a1-6)[Man(a1-3)]Man
# Outline: as §1
# Man(a1-2)Man(a1-3)Man = molecular target: Man(a1-2)Man(a1-3)Man
# Outline: as §1
# [9] = molecular target: Man(a1-2)Man(a1-3)[Man(a1-2)Man(a1-6)]Man(a1-6)[Man(a1-2)Man(a1-2)Man(a1-3)]Man
# Outline: as §1
# [10] = molecular target: Neu5Ac(a2-3)Gal(b1-3)GlcNAc(b1-3)Gal(b1-3)GlcNAc
# Outline: as §1
# [11] = molecular target: Neu5Ac(a2-3)Gal(b1-3)[Fuc(a1-4)]GlcNAc
# Outline: as §1
# [12] = molecular target: Neu5Ac(a2-3)Gal(b1-3)[Neu5Ac(a2-6)]GalNAc
# Outline: as §1
# [13] = molecular target: Neu5Ac(a2-3)Gal(b1-4)GlcNAc(b1-6)[Gal(b1-3)]GalNAc
# Outline: as §1
# [14] = molecular target: Neu5Ac(a2-3)Gal(b1-4)[Fuc(a1-3)]GlcNAc(b1-3)Gal(b1-4)GlcNAc
# Outline: as §1
# [15] = molecular target: Neu5Ac(a2-6)Gal(b1-4)GlcNAc(b1-2)Man(a1-3)Man(b1-4)GlcNAc(b1-4)GlcNAc
# Outline: as §1
# [16] = molecular target: Neu5Ac(a2-6)Gal(b1-4)GlcNAc(b1-2)Man(a1-3)[Gal(b1-4)GlcNAc(b1-2)Man(a1-6)]Man(b1-4)GlcNAc(b1-4)GlcNAc
# Outline: as §1
# [17] = molecular target: Neu5Ac(a2-6)Gal(b1-4)GlcNAc(b1-2)Man(a1-3)[Neu5Ac(a2-3)Gal(b1-4)GlcNAc(b1-2)Man(a1-6)]Man(b1-4)GlcNAc(b1-4)GlcNAc
# Outline: as §1
# [18] = molecular target: Neu5Ac(a2-6)Gal(b1-4)GlcNAc(b1-3)Gal(b1-3)GlcNAc
# Outline: as §1
# [19] = molecular target: Neu5Ac(a2-6)Gal(b1-4)GlcNAc(b1-6)[Gal(b1-3)]GalNAc
# Outline: as §1
# [20] = molecular target: Neu5Ac(a2-8)Neu5Ac(a2-8)Neu5Ac
# Outline: as §1
# [21] = molecular target: Neu5Ac(a2-8)Neu5Gc(a2-3)Gal(b1-4)GlcNAc
# Outline: as §1
# [22] = molecular target: Neu5Ac9Ac(a2-3)Gal(b1-4)GlcNAc
# Outline: as §1
binder,measurement,setting,value
PX9937J-pdi-523-26-523 (Parabacteroides distasonis) (protein) EPVSSISDANYWKSPDLFKAFNIGLHGLLRSQSSYNIFVLGEPRSDIYGDQPFGGEATQGVERFSYNTINAEFTGISNFANFYTTLNQINLMIRRTNETDLLGEAEKNYYLGQAYGLRAYIYFHLLRSWGDVIITTEPTLGSELDISHLDKAASPASEVMDLIKKDIDASEKAFGGDYSYKQGKCYWSKPATLMLKGEVYLWSGRQMGGGTGDYTVAKTALQDLQQNGNLKLQEKFTDVFSFNNKENSEMIFALHSGKEDDFMMWRDYNWRNNMVPQREYMAGYCDETGTPFLEIPGYNLQGLMRYQVKKDHYLKSFREGDTRLKGTLKAVYKKHEDGTLEYIAPIQYKFQGTTLEGSNERSWYDDYPIYRYADALLLLAEAKALLGEDPSTEINAVRERAYGSEYFNAHKNEVAYPNDKGSFYNDNPFEAGDENVMEAILKERLREFFFEGKRWYDLRRFGKDYVLKYTTAQESRLLWPINEGALTNNPALKQTPGY,glycan array binding signal (z-score),Gal3S6S(b1-4)GlcNAc,0.142
same,glycan array binding signal (z-score),Gal4S6S(b1-4)GlcNAc,-0.181
same,glycan array binding signal (z-score),GalNAc(b1-4)GlcNAc6S,4.57
same,glycan array binding signal (z-score),GalNAc3S(b1-4)GlcNAc,0.755
same,glycan array binding signal (z-score),Glc(b1-4)Glc,-0.296
same,glycan array binding signal (z-score),GlcA(b1-6)Gal,-0.638
same,glycan array binding signal (z-score),[1],-0.296
same,glycan array binding signal (z-score),[2],-0.438
same,glycan array binding signal (z-score),[3],-0.488
same,glycan array binding signal (z-score),[4],4.67
same,glycan array binding signal (z-score),[5],-0.404
same,glycan array binding signal (z-score),[6],-0.195
same,glycan array binding signal (z-score),[7],0.294
same,glycan array binding signal (z-score),[8],-0.284
same,glycan array binding signal (z-score),Man(a1-2)Man(a1-3)Man,-0.138
same,glycan array binding signal (z-score),[9],-0.317
same,glycan array binding signal (z-score),[10],-1
same,glycan array binding signal (z-score),[11],0.062
same,glycan array binding signal (z-score),[12],0.071
same,glycan array binding signal (z-score),[13],-0.1
same,glycan array binding signal (z-score),[14],3.41
same,glycan array binding signal (z-score),[15],-0.373
same,glycan array binding signal (z-score),[16],4.14
same,glycan array binding signal (z-score),[17],-0.327
same,glycan array binding signal (z-score),[18],-0.303
same,glycan array binding signal (z-score),[19],0.505
same,glycan array binding signal (z-score),[20],-0.094
same,glycan array binding signal (z-score),[21],9.17
same,glycan array binding signal (z-score),[22],-0.44
